CCT chaperon mod: cytosolic chaperonin activity modulation; activity change, % (concentration not given with the values), hits read low; AID 651819; purified chaperonin ATPase assay, HTRF ADP detection, 30 min; 360,000 compounds, 0.3% hits; in the data active = activity change below about -30%
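Enzyme 40 or 20 nM (batch-dependent) in Tris pH 7.4/KCl/MgCl2/DTT; cpd 76 uM single point; ATP 10 uM; 30 min 37 °C; Transcreener ADP HTRF detection, 30 min RT; ratio 665/615.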
Sfp inh: blocks B. subtilis Sfp PPTase activity; Q9F4F7; Biochemical Sfp PPTase activity, qHTS; Potency, µM, hits mostly inhibitors; 310,000 compounds, 3.5% hits; AID 1490;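 note: the enzyme is Sfp with the accession as filed and its product quenches rhodamine fluorescence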
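Buffer: 50 mM Hepes-Na pH 7.6, 10 mM MgCl2, 0.01% Nonidet P-40, 0.01% BSA. Enzyme 15 nM, pre-exposed to compound 15 min; substrates then added and fluorescence change tracked over 30 min.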
G9a block: inhibitors of human histone lysine methyltransferase G9a; G9a H3K9 monomethylation, AlphaScreen, 2 h; Potency, µM (highest dose often 102 µM), hits mostly inhibitors; 350,000 compounds, 8.8% hits; note: nearly all actives have a fitted effect of over 75% in size
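Chemiluminescent proximity detection of H3K9 monomethylation, read after 10 min bead incubation in the dark. Reaction: 20 nM G9a, 500 nM biotin-H3K9 peptide, 20 uM SAM cofactor, 2 h, room temperature, following 15 min enzyme-compound preincubation.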
VDR inhibitor: blocks the human vitamin D receptor | Potency, µM, hits mostly inhibitors | VDR-SRC2-3 peptide fluorescence polarization, 2 h | P11473 | 400,000 compounds, 0.93% hits
Target sequence (P11473 whole entry, looked up): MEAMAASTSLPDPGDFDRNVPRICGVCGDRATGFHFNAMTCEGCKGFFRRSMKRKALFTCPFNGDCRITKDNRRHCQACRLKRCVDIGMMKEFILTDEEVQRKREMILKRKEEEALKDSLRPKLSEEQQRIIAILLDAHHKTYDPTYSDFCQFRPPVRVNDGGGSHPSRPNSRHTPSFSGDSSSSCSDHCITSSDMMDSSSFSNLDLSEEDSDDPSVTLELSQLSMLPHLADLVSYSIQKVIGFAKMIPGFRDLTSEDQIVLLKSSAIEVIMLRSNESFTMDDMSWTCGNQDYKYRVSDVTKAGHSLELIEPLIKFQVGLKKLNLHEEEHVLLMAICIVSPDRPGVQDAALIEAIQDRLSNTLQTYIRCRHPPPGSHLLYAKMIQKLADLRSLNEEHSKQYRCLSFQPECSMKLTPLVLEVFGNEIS
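VDR–SRC2-3 interaction, FP format. Cmpds 23 nl via pintool, brief spin, 2 h ambient incubation.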
Mm-Cpn inhibitor: inhibitors of Methanococcus maripaludis chaperonin TRiC (MmCpn); Potency, µM (doses to about 76.9 µM), hits mostly inhibitors; 330,000 compounds, 0.031% hits; purified Mm-Cpn ATPase, ADP Transcreener TR-FRET; note: nearly all actives have a fitted effect of over 80% in size
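Eu-cryptate anti-ADP/ADP-d2 competition gives a ratio inversely related to ADP. Enzyme at 25 nM was pre-exposed to compound for 10 min, then given 10 uM ATP for 30 min, 37°C throughout.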
PLK1 PBD block: PLK1 (human) polo-box domain binding inhibition | Plk1 PBD binding of FITC phosphopeptide, fluorescence polarization | Potency, µM, most hits filed as inhibitors | 360,000 compounds, 2.8% hits; note: series mostly up to about 57 µM; nearly all actives have a fitted effect of over 65% in size
Each line names hits and unclear results; the compound was inactive in the other large screens. Sampled rows, rich in hits. Any-hit rate of the full collection: about 10%. Unless noted, calls come from the whole dose curve; as a rule, active = well fitted curve in the direction sought with a large enough effect; inconclusive = small, poorly fitted or top-dose-only effect, or another doubt; inactive = no such curve, though single readings can be large; an effect the other way counts as inactive or inconclusive.

COCCNC(=O)C(c1ccc(C)o1)N(Cc1ccc(OC)cc1)C(=O)Cn1nnc2ccccc21 (stereo not drawn)	Mm-Cpn inhibitor inconclusive
Cc1ccc(S(=O)(=O)NC(=O)NN2CC3CCCC3C2)cc1 (stereo not drawn)	CCT chaperon mod -44, Sfp inh inconclusive
COC(=O)CN=C1OC(=O)N2C(=O)C3=C4C(C[C@H]5C(=O)N(c6ccccc6)C(=O)[C@H]5[C@H]4[C@@]12Cc1ccccc1)[C@H]1C(=O)N(c2ccccc2)C(=O)[C@H]1[C@H]3C (stereo partly drawn)	none (no result: CCT chaperon mod, G9a block, VDR inhibitor, Mm-Cpn inhibitor, PLK1 PBD block)
COc1ccc(C2CC(=O)N3CN(c4ccccc4F)CSC3=C2C#N)cc1OC (stereo not drawn)	Sfp inh 8.9µM, G9a block 3.2µM, VDR inhibitor 32µM, PLK1 PBD block 30µM
COc1cc(CN2CCN(Cc3ccc4cc(F)ccc4n3)CC2CCO)cc(OC)c1 (stereo not drawn)	none
Cc1ccc(S(=O)(=O)NN=C2C3CC4CC(C3)CC2C4)cc1	G9a block inconclusive (no result: Sfp inh)
O=C(Cc1csc2ccccc12)NCc1cccc(Br)c1	none (no result: CCT chaperon mod, Sfp inh, Mm-Cpn inhibitor, PLK1 PBD block)
COc1ccc(Cn2c(CCC(=O)Nc3ccc(OC)c(Cl)c3)nc3cccnc32)cc1	none (no result: CCT chaperon mod, Sfp inh, Mm-Cpn inhibitor, PLK1 PBD block)
Cc1cc(C)c(C)c(OCCN2CCOCC2)c1	G9a block 79.4µM
CC1Cc2ccccc2N1c1ncnc2c1nnn2Cc1ccccc1 (stereo not drawn)	Sfp inh 28.2µM
O=C(Nc1ccc2nc(SCCOc3ccccc3)sc2c1)c1cccs1	none (no result: CCT chaperon mod, Sfp inh, Mm-Cpn inhibitor, PLK1 PBD block)
CCn1c(SCC(=O)c2ccc(C)cc2)nnc1-c1ccoc1C	Sfp inh 79µM, G9a block 50µM
COc1ccc(C[C@H]2CN3C(=NC[C@H]3Cc3ccccc3)N2CCNC(=O)c2ccc(C)c(Br)c2)cc1	Sfp inh 50µM
CCc1ccc(NC(=O)CSc2nc(N)c(NC(=O)c3ccc(F)c(F)c3)c(=O)[nH]2)cc1	none (no result: G9a block)
COc1cccc2sc3cc(C#Cc4ccccn4)ccc3c(=O)c12	none (no result: Sfp inh, G9a block)
O=c1cc(-c2ccc(F)cc2)nc(SCc2nc(-c3ccc(Cl)cc3)no2)[nH]1	none (no result: CCT chaperon mod, Sfp inh, Mm-Cpn inhibitor, PLK1 PBD block)
CCOc1ccc(NC(C)c2cc(Cl)ccc2O)cc1 (stereo not drawn)	G9a block 40µM
Cc1ccc(NC(=O)c2ccc(-c3cccc(Cl)c3C)o2)cc1	none (no result: CCT chaperon mod, Sfp inh, Mm-Cpn inhibitor, PLK1 PBD block)
COC(=O)c1ccc(NC(=O)CSc2nccn2Cc2ccc(Cl)cc2)cc1	G9a block 12.6µM (no result: CCT chaperon mod, Sfp inh, Mm-Cpn inhibitor, PLK1 PBD block)
CCCNC(=O)N(C)C[C@H]1Oc2ncc(C#CCc3ccccc3)cc2C(=O)N([C@H](C)CO)C[C@H]1C	PLK1 PBD block 26.7µM (no result: Sfp inh, G9a block, VDR inhibitor, Mm-Cpn inhibitor)
CCC(C)Sc1nc2c(c(=O)[nH]c(=O)n2C)n1CC(O)COc1ccccc1C (stereo not drawn)	Sfp inh 40µM, G9a block 5.6µM, PLK1 PBD block 11µM
CC(=O)c1nn(-c2ccc(OC(F)(F)F)cc2)nc1Nc1ccc(Cl)cc1	none (no result: CCT chaperon mod, Sfp inh, Mm-Cpn inhibitor, PLK1 PBD block)
BrC(/C=N/Nc1nc(N2CCOCC2)nc(N2CCOCC2)n1)=C/c1ccccc1	Sfp inh 79.4µM
CC1Cc2ccccc2N1c1nc(C2CC2)nc2c1nnn2Cc1ccccc1 (stereo not drawn)	none
CCc1ccc(C2CC(=O)N(c3cccc(C(F)(F)F)c3)C3=C2C(=O)OC3)cc1 (stereo not drawn)	none (no result: CCT chaperon mod, Sfp inh, Mm-Cpn inhibitor, PLK1 PBD block)
Fc1ccc(-n2c(CN3CCCCC3)n[nH]c2=S)cc1	G9a block 45µM, PLK1 PBD block inconclusive
CSCC[C@H](NC(=O)[C@@H]1Cc2ccccc2CN1)C(=O)Nc1ccc2c(c1)OCCO2	G9a block 50.1µM
O=C(COc1ncnc2sccc12)N1CCN(c2ccccc2)CC1	G9a block inconclusive
COc1ccc([N+](=O)[O-])cc1NC(=O)C1(c2ccc(OC)c(OC)c2)CCOCC1	CCT chaperon mod -93
CC(=O)Nc1nnc(-c2ccc(Cl)s2)o1	G9a block 14µM
CCC(=O)Nc1ccc(C)cc1-c1nc2ccccc2n(CC(=O)Nc2ccccc2Cl)c1=O	none (no result: CCT chaperon mod, Sfp inh, Mm-Cpn inhibitor, PLK1 PBD block)
COC(=O)C1=C(C)NC(=S)NC1c1ccc(-c2cc(Cl)ccc2Cl)o1 (stereo not drawn)	Sfp inh 40µM, G9a block inconclusive, VDR inhibitor inconclusive, Mm-Cpn inhibitor inconclusive
N#CC1=C(N)OC2=C(C(=O)CC(c3ccccc3)C2)C1c1ccc2c(c1)OCO2 (stereo not drawn)	G9a block inconclusive, VDR inhibitor inconclusive
O=C(O)CSC1CC(=O)N(c2ccc(Cl)cc2)C1=O (stereo not drawn)	G9a block inconclusive
COc1ccccc1/C=C/C(C)=O	none

Assay outcomes: PubChem BioAssay, National Center for Advancing Translational Sciences (NCATS)
